In PubChem BioAssay (EPA / NIEHS) one finds outcome and AC50 data, which are given here for ten molecules.

The nature of test [1]: ATG_GLI_CIS: Attagene CIS-FACTORIAL HepG2 Assay for human Zinc Finger Protein GLI1 (AID 2282945). Conditions: HepG2, Attagene cis-factorial reporter mRNA, GLI element; actives raise or lower the signal. In outline: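 Transiently transfected HepG2 cells report endogenous transcription factor activity via cis-element-driven reporter units. After 24 h compound exposure, reporter mRNA was measured by RT-PCR with capillary electrophoresis; bidirectional fitting against DMSO baseline.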

Test [2] is described as follows: ATG_ISRE_CIS: Attagene CIS-FACTORIAL HepG2 Assay for human Interferon Regulatory Factor 1 (IRF1) binding to an Interferon-Stimulated Response Element (ISRE) (AID 2282948). Conditions: HepG2 ISRE cis-reporter (Attagene), mRNA transcription readout; actives raise or lower the signal. In outline:
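Read-out: fluorescent RT-PCR products resolved by capillary electrophoresis, reporting endogenous transcription factor activity via ISRE-driven reporter mRNA in transfected HepG2 cells dosed for 24 h; gain or loss fitted relative to DMSO.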

A short description of test [3]: ATG_M_06_CIS: Attagene CIS-FACTORIAL HepG2 Assay for M06 Transcription Factor (Internal Marker) (AID 2282950). To be noted: HepG2 Attagene CIS-FACTORIAL M06 internal marker reporter; actives raise or lower the signal. Summed up:
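Cells (HepG2, transiently carrying cis-driven reporter units) receive chemical for 24 h before RNA isolation. Reporter cDNA is PCR-amplified, FAM-labelled by primer extension, HpaI-digested and sized on a capillary analyser.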

For test [4], the target named is Hypoxia-inducible factor 1-alpha (Homo sapiens) (UniProt Q16665). The experiment in a line: ATG_HIF1a_CIS: Attagene CIS-FACTORIAL HepG2 Assay for human Hypoxia Inducible Factor 1 (HIF1A) (AID 2282951). To be noted: HepG2 Attagene cis-factorial HIF1a reporter transcription; actives raise or lower the signal. In outline: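 HepG2, transient cis-reporter library, 24 h dosing. RNA → RT (oligo dT) → PCR → 6-FAM primer extension → HpaI → CE. Bidirectional curve fit vs DMSO.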
Chain of Hypoxia-inducible factor 1-alpha (Homo sapiens) (Q16665 whole entry, looked up): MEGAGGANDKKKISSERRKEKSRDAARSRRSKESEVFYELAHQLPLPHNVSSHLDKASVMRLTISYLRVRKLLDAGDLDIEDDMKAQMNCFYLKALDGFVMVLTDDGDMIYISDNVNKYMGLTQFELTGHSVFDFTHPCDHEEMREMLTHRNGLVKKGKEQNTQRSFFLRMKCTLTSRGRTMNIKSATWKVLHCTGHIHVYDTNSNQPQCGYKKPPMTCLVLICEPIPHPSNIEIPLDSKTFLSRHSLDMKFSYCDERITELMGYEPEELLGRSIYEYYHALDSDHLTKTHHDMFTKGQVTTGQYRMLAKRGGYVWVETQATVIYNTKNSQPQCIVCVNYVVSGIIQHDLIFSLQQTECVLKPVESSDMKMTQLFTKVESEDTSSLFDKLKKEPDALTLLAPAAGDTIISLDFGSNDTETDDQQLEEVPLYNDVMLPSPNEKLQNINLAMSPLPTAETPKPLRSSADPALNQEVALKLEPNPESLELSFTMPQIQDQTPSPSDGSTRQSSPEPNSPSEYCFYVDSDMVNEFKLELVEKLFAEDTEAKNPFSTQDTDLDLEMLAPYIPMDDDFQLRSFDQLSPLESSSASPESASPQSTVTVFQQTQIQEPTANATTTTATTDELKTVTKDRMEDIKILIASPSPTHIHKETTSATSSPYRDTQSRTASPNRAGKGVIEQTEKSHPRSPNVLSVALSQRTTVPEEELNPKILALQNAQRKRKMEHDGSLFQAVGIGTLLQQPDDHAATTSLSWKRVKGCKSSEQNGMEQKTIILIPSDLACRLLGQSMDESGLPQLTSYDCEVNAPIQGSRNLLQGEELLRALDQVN

The target of test [5] is Hepatocyte nuclear factor 6 (Homo sapiens) (UniProt Q9UBC0). The test can be described thus: ATG_HNF6_CIS: Attagene CIS-FACTORIAL HepG2 Assay for human Hepatocyte Nuclear Factor 6 (HNF6) (AID 2282952). To be noted: HepG2 Attagene cis-factorial HNF6 reporter transcription; actives raise or lower the signal. Summed up: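 First, HepG2 cells were transfected with the multiplexed cis reporter library and dosed with chemical for 24 h. Next, RNA was reverse-transcribed, PCR-amplified and fluorescently labelled. Finally, HpaI-digested fragments were read by capillary electrophoresis.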
Chain of Hepatocyte nuclear factor 6 (Homo sapiens) (Q9UBC0 whole entry, looked up, the tested form may be a part): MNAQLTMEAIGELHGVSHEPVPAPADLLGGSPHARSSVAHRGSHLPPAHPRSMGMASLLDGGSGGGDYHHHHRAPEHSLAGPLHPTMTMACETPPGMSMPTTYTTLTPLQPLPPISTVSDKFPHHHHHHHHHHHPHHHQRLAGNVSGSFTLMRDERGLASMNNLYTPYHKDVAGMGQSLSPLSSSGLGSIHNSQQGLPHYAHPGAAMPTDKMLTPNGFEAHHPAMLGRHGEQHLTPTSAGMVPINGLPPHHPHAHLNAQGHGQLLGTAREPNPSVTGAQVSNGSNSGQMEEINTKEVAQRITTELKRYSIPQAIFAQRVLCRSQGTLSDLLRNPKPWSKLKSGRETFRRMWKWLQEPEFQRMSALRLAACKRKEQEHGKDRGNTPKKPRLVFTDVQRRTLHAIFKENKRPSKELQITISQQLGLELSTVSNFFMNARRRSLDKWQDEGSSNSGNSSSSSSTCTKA

In test [6] the target is Heat shock factor protein 1 (Homo sapiens) (UniProt Q00613). The test can be described thus: ATG_HSE_CIS: Attagene CIS-FACTORIAL HepG2 Assay for human Heat Shock Transcription Factor 1 (HSE) (AID 2282953). Conditions: HepG2 HSE cis-reporter, Attagene RNA transcription; actives raise or lower the signal. In outline:
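Liver-derived HepG2 cells carry transiently introduced multiple reporter units governed by cis promoters. Reporter RNA measured 24 h post-dose through reverse transcription, PCR amplification, fluorescent labelling and capillary electrophoresis, normalised to DMSO.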

Test [7] can be described thus: ATG_MRE_CIS: Attagene CIS-FACTORIAL HepG2 Assay for human Metal Responsive Element (MRE) (AID 2282954). To be noted: HepG2 MRE cis-reporter transcription, Attagene multiplex; actives raise or lower the signal. Summed up: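 Measured here is mRNA induction from an MRE cis-element reporter in HepG2 after 24 h, quantified by fluorescence of labelled RT-PCR products on capillary electrophoresis; gain- and loss-of-signal fits use DMSO as baseline.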

Test [8] can be described thus: ATG_PBREM_CIS: Attagene CIS-FACTORIAL HepG2 Assay for human Phenobarbital-responsive Enhancer Module (PBREM) (AID 2282955). Conditions: HepG2 PBREM cis-reporter, Attagene multiplexed transcription; actives raise or lower the signal. In outline:
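HepG2, transient MRTU transfection, 24 h dosing; RNA → oligo(dT) RT → PCR → 6-FAM extension → HpaI → CE. Bidirectional fit vs DMSO.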

In test [9] the target is Paired box protein Pax-6 (Homo sapiens) (UniProt P26367). The experiment in a line: ATG_Pax6_CIS: Attagene CIS-FACTORIAL HepG2 Assay for human Paired Box 6 (PAX6) (AID 2282956). Conditions: HepG2 CIS-FACTORIAL PAX6 reporter transcription, RNA readout; actives raise or lower the signal. In outline: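 Readout: reporter transcript fluorescence after RT-PCR and capillary electrophoresis. Cells: HepG2, transiently transfected with cis-regulated MRTUs. Exposure 24 h. Gain or loss of signal fitted bidirectionally relative to DMSO.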
Chain of Paired box protein Pax-6 (Homo sapiens) (P26367 whole entry, looked up): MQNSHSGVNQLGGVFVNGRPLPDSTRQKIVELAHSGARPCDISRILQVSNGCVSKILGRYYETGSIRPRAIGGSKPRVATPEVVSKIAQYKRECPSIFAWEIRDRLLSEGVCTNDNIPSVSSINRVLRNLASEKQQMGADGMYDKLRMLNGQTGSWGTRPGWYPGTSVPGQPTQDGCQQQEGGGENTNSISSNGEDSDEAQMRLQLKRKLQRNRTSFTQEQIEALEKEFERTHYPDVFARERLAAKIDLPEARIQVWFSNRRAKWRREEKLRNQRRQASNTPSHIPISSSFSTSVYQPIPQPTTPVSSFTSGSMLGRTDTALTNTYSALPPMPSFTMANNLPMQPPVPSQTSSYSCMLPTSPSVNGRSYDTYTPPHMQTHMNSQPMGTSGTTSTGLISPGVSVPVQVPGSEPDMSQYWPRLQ

Test [10] is described as follows: ATG_PXRE_CIS: Attagene CIS-FACTORIAL HepG2 Assay for human Pregnane X Receptor Element (PXRE) (AID 2282957). To be noted: HepG2 Attagene CIS-FACTORIAL PXRE reporter, mRNA; actives raise or lower the signal. Summed up:
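After a 24 h chemical incubation, total RNA from transfected HepG2 cells was reverse-transcribed and reporter cDNA amplified, FAM-labeled, HpaI-digested and sized by capillary electrophoresis. DMSO served as baseline for bidirectional curve fitting.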

The nature of test [11]: ATG_PPRE_CIS: Attagene CIS-FACTORIAL HepG2 Assay for human Peroxisome Proliferator-activated Response Element (PPRE) (AID 2282958). To be noted: HepG2 PPRE cis-element reporter, Attagene transcription factor profiling; actives raise or lower the signal. In outline: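 Transcript-level reporter induction in transfected HepG2 cells after 24 h chemical exposure, quantified by fluorescence from RT-PCR products separated by capillary electrophoresis.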

The nature of test [12]: ATG_RORE_CIS: Attagene CIS-FACTORIAL HepG2 Assay for human RAR-related Orphan Receptor Element (RORE) (AID 2282959). Conditions: HepG2 Attagene cis-factorial RORE reporter, mRNA; actives raise or lower the signal. In outline:
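Multiplexed reporter assay measuring mRNA induction from a cis promoter element in transiently transfected HepG2 cells after 24 h treatment. Detection via RT-PCR and capillary electrophoresis fluorescence; DMSO serves as baseline.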

A short description of test [13]: ATG_Sox_CIS: Attagene CIS-FACTORIAL HepG2 Assay for human SRY-box transcription factor (SOX) (AID 2282960). To be noted: HepG2 Attagene cis-factorial SOX reporter, mRNA; actives raise or lower the signal. Summed up:
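Cells were transfected with reporter constructs under cis-regulatory promoters, then exposed to chemicals for 24 h. Reporter transcripts were quantified by fluorescence after RT-PCR and capillary electrophoresis; activity was fitted in both directions against DMSO.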

Test [14] deals with Transcription factor Sp1 (Homo sapiens) (UniProt P08047). The test can be described thus: ATG_Sp1_CIS: Attagene CIS-FACTORIAL HepG2 Assay for human Specificity Protein 1 (Sp1) (AID 2282961). To be noted: HepG2 Sp1 cis-reporter transcription, actives raise or lower the signal. In outline:
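Measures mRNA induction of an Sp1-linked reporter in HepG2 cells 24 h post-dosing. Multiplexed reporters read by RT-PCR and capillary electrophoresis; DMSO serves as negative control and baseline.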

Test [15] is described as follows: ATG_SREBP_CIS: Attagene CIS-FACTORIAL HepG2 Assay for human Sterol Regulatory Element Binding (SREBP) (AID 2282962). Conditions: HepG2 Attagene cis-factorial SREBP reporter, mRNA; actives raise or lower the signal. In outline:
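Readout: fluorescent reporter-transcript peaks resolved by capillary electrophoresis after RT-PCR. Cells were human HepG2 carrying transfected cis-promoter reporter constructs, dosed for 24 h. Gain or loss of signal was fitted against DMSO controls.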

Test [16] has as its target Signal transducer and activator of transcription 3 (Homo sapiens) (UniProt P40763). The experiment in a line: ATG_STAT3_CIS: Attagene CIS-FACTORIAL HepG2 Assay for human Signal Transducer and Activator of Transcription 3 (STAT3) (AID 2282963). To be noted: HepG2, Attagene cis-factorial STAT3 reporter transcription; actives raise or lower the signal. Summed up: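 Fluorescence intensity of 6-FAM-labelled reporter fragments, separated by capillary electrophoresis after RT-PCR, gave the signal. Cells were HepG2 transfected with cis-element reporter units and treated 24 h; fitting was bidirectional relative to DMSO.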

Test [17] can be described thus: ATG_TA_CIS: Attagene CIS-FACTORIAL HepG2 Assay for human TA Basal Promoter (AID 2282964). To be noted: HepG2 Attagene CIS-factorial TA basal promoter reporter; actives raise or lower the signal. In outline: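 Background internal-marker endpoint from a 52-component HepG2 cis-reporter panel. Cells treated 24 h; reporter transcripts quantified via RT-PCR and CE fluorescence against DMSO baseline.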

Test [18] in a line: ATG_M_32_CIS: Attagene CIS-FACTORIAL HepG2 Assay for M32 Transcription Factor (Internal Marker) (AID 2282949).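 Further: background control marker of the multiplexed CIS panel rather than a real target.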 Conditions: HepG2 Attagene cis-factorial M32 reporter, mRNA; actives raise or lower the signal. Summed up: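 HepG2 transfectants (cis-regulated reporter transcription units) dosed 24 h. Reporter mRNA by RT-PCR plus CE, analysed as gain or loss relative to DMSO.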

Active and inactive are the calls of the source. How the source made its calls: active means hit-call score of the fitted dose curve at least 0.9, where 1 is the maximum; inactive means score below 0.9.

Chain of Heat shock factor protein 1 (Homo sapiens) (Q00613 whole entry, looked up): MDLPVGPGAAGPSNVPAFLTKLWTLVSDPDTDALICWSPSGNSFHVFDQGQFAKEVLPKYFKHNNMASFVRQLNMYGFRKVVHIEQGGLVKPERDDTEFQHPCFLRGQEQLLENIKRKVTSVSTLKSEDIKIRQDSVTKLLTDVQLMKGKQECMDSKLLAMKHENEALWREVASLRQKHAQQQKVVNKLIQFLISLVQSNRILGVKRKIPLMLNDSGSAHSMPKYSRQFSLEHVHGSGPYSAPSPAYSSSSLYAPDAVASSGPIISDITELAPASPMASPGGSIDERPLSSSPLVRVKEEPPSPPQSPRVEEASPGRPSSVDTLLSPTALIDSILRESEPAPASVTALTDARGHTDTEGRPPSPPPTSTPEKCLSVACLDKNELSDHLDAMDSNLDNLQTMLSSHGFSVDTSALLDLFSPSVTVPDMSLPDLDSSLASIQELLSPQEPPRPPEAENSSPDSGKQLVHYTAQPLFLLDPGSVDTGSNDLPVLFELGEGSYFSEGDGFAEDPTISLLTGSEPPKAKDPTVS
Chain of Transcription factor Sp1 (Homo sapiens) (P08047 whole entry, looked up): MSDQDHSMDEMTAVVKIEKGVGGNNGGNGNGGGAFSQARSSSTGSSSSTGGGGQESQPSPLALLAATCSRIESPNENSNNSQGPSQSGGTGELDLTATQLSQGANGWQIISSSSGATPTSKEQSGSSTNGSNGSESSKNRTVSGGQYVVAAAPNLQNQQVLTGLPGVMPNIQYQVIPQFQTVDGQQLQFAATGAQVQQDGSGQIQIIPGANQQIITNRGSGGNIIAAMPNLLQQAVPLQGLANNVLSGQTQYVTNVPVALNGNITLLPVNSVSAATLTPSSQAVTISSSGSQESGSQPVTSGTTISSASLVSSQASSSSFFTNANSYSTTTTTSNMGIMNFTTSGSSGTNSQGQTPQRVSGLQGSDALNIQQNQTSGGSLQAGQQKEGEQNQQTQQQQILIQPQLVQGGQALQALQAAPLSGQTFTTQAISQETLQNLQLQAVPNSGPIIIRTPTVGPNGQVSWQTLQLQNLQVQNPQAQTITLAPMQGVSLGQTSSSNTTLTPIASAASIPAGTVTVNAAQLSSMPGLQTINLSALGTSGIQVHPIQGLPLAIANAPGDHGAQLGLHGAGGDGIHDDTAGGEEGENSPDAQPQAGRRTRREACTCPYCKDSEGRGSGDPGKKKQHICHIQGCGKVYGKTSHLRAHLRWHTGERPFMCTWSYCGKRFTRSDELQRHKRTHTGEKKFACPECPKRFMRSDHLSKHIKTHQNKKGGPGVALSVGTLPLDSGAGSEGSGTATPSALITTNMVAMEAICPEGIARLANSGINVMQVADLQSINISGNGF
Chain of Signal transducer and activator of transcription 3 (Homo sapiens) (P40763 whole entry, looked up, the tested form may be a part): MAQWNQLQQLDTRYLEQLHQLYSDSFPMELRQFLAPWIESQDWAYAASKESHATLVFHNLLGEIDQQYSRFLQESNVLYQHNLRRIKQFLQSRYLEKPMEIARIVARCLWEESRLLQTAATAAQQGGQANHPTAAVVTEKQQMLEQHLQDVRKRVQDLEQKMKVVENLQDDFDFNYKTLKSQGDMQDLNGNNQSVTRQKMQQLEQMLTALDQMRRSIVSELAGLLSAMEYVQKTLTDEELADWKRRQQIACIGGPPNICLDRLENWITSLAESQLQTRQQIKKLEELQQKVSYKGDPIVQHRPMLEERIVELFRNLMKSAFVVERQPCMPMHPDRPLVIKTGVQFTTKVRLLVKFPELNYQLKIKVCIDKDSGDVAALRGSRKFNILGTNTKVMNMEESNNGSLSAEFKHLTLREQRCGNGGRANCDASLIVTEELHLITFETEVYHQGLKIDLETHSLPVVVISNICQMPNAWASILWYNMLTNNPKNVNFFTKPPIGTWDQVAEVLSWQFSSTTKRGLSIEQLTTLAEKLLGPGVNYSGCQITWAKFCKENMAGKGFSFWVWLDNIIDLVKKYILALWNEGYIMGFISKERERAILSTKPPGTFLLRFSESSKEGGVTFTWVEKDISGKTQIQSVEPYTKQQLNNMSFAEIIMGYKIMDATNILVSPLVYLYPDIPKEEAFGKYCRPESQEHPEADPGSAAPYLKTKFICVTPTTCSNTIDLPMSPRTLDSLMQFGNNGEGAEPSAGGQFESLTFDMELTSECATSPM

Take `O=C1CCCCCCCCCCC1`: the molecule was classed as inactive in test [1], in test [2], in test [3], in test [4], in test [5] and in [6]. In addition, the outcome in test [7], in test [9], in test [11], in test [12], in test [13] and in test [14] was inactive. The outcome in [15], in test [16] and in [17] was inactive. The AC50 in test [8] is 22.2 µM (active); in [10] it was 8.96 µM (active).

As for `Cc1c(O)cccc1O`, the outcome in test [1], in [2], in test [18], in test [3], in [4] and in [5] was inactive. Moreover, the outcome in test [7], in test [8], in [9], in [11], in test [12] and in test [13] was inactive. Further, the outcome in [14], in test [15], in test [16] and in test [17] was inactive. Further, in test [10], the concentration at half-maximal activity (AC50) is 127 µM (active).

As to `C=CCOC(=O)c1ccc(C(=O)OCC=C)c(C(=O)OCC=C)c1`, the outcome in test [1], in test [2], in test [18], in [4], in test [5] and in test [6] was inactive. Besides, the call in [7], in test [8], in [9], in test [13], in [14] and in test [16] was inactive. Moreover, the molecule was called inactive in [17]. In addition, the AC50 in [10] is 21 µM (active); in [11], 14.8 µM (active); in test [12] it was 32.5 µM (active).

Consider `CC1=CC=C(C(C)C)CC1`, for which the molecule was called inactive in test [1], in test [2], in [18], in [3], in [4] and in test [5]. The result in test [6], in test [7], in test [8], in test [9], in [13] and in test [14] was inactive. For the same molecule, the outcome in [15], in test [16] and in [17] was inactive. Moreover, the AC50 in test [10] is 3.61 µM (active).

For `CCCCCCOC(=O)CCCCC(=O)OCCCCCC`, the molecule was called inactive in [1], in [2], in test [18], in test [4], in test [5] and in test [6]. In addition, the result in test [7], in test [8], in test [9], in test [11], in [13] and in [14] was inactive. Moreover, the outcome in test [15], in test [16] and in test [17] was inactive. Also, the AC50 in test [10] was 19.8 µM (active).

As for `CC1=CCC2CC1C2(C)C` (stereo not given), the outcome in test [1], in [2], in [3], in test [4], in test [5] and in test [6] was inactive. Also, the molecule was called inactive in test [7], in test [9], in test [11], in test [12], in test [13] and in test [14]. Further, the molecule was classed as inactive in test [16] and in test [17]. In addition, the concentration at half-maximal activity (AC50) in test [10] is 37.2 µM (active).

On to `Cc1ccc2c(c1)CCCN2`, for which the molecule was classed as inactive in test [1], in [2], in test [18], in [3], in [4] and in [5]. In addition, the molecule was classed as inactive in test [6], in [7], in test [8], in test [9], in [12] and in test [13]. In addition, the molecule was called inactive in [14], in test [15], in [16] and in test [17].

For `CC(C)(CO)C(O)C(=O)NCCCO` (stereo not given), the result in test [1], in test [2], in test [18], in test [3], in [5] and in [7] was inactive. The result in test [8], in [9], in test [11], in test [12], in test [13] and in test [14] was inactive. Further, the outcome in test [15], in test [16] and in [17] was inactive.

Turning to `CC1=CCC(C(C)C)C=C1` (stereo not given), the molecule was classed as inactive in test [1], in [2], in test [18], in test [3], in test [4] and in test [5]. In addition, the molecule was called inactive in test [6], in test [8], in test [9], in [13], in test [14] and in [15]. In addition, the molecule was called inactive in test [16] and in test [17]. The half-maximal activity concentration (AC50) was 62.6 µM (active) in test [7] and 3.56 µM (active) in test [10].

`C=CCCCCCCCCO`: the result in [1], in [2], in test [18], in test [3], in test [4] and in [5] was inactive. Also, the outcome in test [7], in test [9], in test [11], in test [12], in test [13] and in test [14] was inactive. Besides, the molecule was called inactive in test [15], in test [16] and in test [17]. For the same molecule, the AC50 in [10] was 51.6 µM (active).

As a reminder, the AC50 is the midpoint of the concentration-response curve, whichever way the signal moves.
